NR1D1 modulator: modulators of human Rev-erb alpha DNA binding; 370,000 compounds, 0.79% hits; P20393; activity, % at 10 µM; Rev-erbα–FITC-DNA binding, fluorescence polarization, 90 min;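 active means activity above about 14%, limit read from the data; passing the limit was not always enough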;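 further: 0% = DMSO wells with 35 nM protein and 100% = DMSO wells with 750 nM protein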
PG9 binder: PG9 antibody binding by small molecule | TR-FRET gp120-PG9 antibody binding | AID 624416 | inhibition, % at 6.7 µM | 360,000 compounds, 0.43% hits; in the data active means inhibition above about 8.5%
VLA-4 inh: inhibition in a human VLA-4 binding assay. P13612. VLA-4 expressing cells, ligand binding flow cytometry. inhibition, % (about 7 µM as worked out from the volumes in the protocol). 330,000 compounds, 0.2% hits; in the data active means inhibition above about 50%
ABCB6 inh MLPCN: blocks the human ABCB6 transporter | Q9NP58 | AID 602162 | K562-ABCB6 porphyrin accumulation, flow cytometry, 1 h; hits give low values | fluorescence ratio to DMSO, % at 10 µM | 360,000 compounds, 0.19% hits;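 active means fluorescence ratio to DMSO below 75%, the collection mean minus 3 SD; inconclusive means too few cells collected in the well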;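 further: signal is porphyrin accumulated inside mitochondria; 100% equals median channel fluorescence of DMSO control wells; lower ratio means ABCB6 inhibition with less porphyrin fluorescence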
Granule exo inh: lytic granule exocytosis inhibition; TALL-104 LAMP-1 surface exposure, flow cytometry; cells stimulated with thapsigargin and PMA; inhibition, % at 10 µM; 360,000 compounds, 0.66% hits; AID 651702;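 active means inhibition above about 55%, limit read from the data; inconclusive means no clear call, values can overlap the other calls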
NR1D1 mod conf: confirmation of modulators of human Rev-erb alpha DNA binding; Rev-erb alpha FITC-DNA binding, fluorescence polarization, 90 min; 3,000 compounds, 61% hits; activation, % at 25 µM; AID 1259319; shares compounds with NR1D1 modulator;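 active means activation at or above a set limit, or at least 3 SD above the negative control mean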;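 further: 0% = 35 nM protein with DMSO and 100% = 750 nM protein high control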
RORg DNA counter: affects RORgamma DNA binding in a Rev-erb alpha counter-screen | shares compounds with NR1D1 modulator | purified RORgamma protein-FITC-DNA binding, fluorescence polarization | IC50, µM | 910 compounds, 8% hits;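 active means Compounds whose fitted half-maximal concentration for disrupting protein-DNA binding is below 10 micromolar; the record names Rev-erb in its text, so the target is in doubt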
An asterisk follows results filed as active; i = inactive; u = inconclusive; x = no result shown. Compounds with a hit are over-represented: about 2% of the library has one in this group of screens.

SMILES | NR1D1 modulator | PG9 binder | VLA-4 inh | ABCB6 inh MLPCN | Granule exo inh | NR1D1 mod conf | others
Cc1cc(NC(=O)COC(=O)C2CC(=O)N(c3ccc(Cl)cc3)C2)no1 (configuration not stated) | 22.4* | 0.0 | 0.6 | 98.0 | 16.3 | -7.9
C1CCN2C[C@@H]3C[C@H](CN4CCCC[C@@H]34)[C@H]2C1 | -2.6 | x | x | x | x | x
COc1ccc(Nc2nc(C)nc3c2nnn3Cc2ccccc2Cl)c(OC)c1 | 21.0* | -1.1 | 7.3 | 100.0 | -2.6 | 8.8
CCOC(=O)CNC(=O)c1cc(-c2ccccn2)nc2c(C)c(Cl)ccc12 | 18.6* | 3.5 | -4.8 | 107.0 | 1.3 | 21.5*
N#Cc1c(N2CCSCC2)nsc1-c1ccccc1Cl | 22.7* | 4.4 | 1.6 | 97.0 | -13.5 | 27.7*
Clc1ccc(-c2ccnc(Oc3cc(Cl)ccc3Cl)n2)cc1 | 35.3* | 0.5 | -6.0 | 97.0 | -6.1 | 38.6* | RORg DNA counter=>40
CC(C)(C)C1CCc2onc(C(=O)Nc3cccc(O)c3)c2C1 (configuration not stated) | -3.0 | 0.6 | 16.5 | 98.0 | 0.1 | x
N#Cc1c(-c2ccccc2)cc(C2CC2)nc1SCC(=O)c1cccs1 | 19.0* | 0.0 | x | 99.0 | 3.3 | 29.5*
CSc1nc2cc(C)nn2c(-c2ccc(C(C)(C)C)cc2)c1C#N | 44.4* | -2.4 | 3.2 | 94.0 | -22.2 | 11.9
O=C(CSc1nc(C2CC2)nc2ccccc12)Nc1ccccc1Cl | 20.7* | 0.4 | -3.8 | 95.0 | 13.1 | 12.0
O=C(NCc1ccccc1)c1c(O)c2ccccc2[nH]c1=O | 11.4 | 1.0 | 6.5 | 95.0 | -14.6 | x
CCCN(CCC)Cc1c(C(=O)N/N=C/c2ccc(C)o2)nnn1-c1nonc1N | 30.6* | 2.1 | 1.9 | 102.0 | -3.4 | 8.0
Cc1cccc(NC(=O)CSc2nc3c([nH]c4ccccc43)c(=O)n2C)c1 | -12.1 | -0.6 | 9.4 | 101.0 | 18.6 | x
O=C(O)CSc1nnnn1-c1ccc2c(c1)OCCO2 | -4.8 | 0.9 | -0.2 | 98.0 | -0.3 | x
Cc1cc(C)cc(CC(=O)N2CCC2(C)C(=O)NS(=O)(=O)c2ccccc2)c1 (configuration not stated) | 3.5 | -1.9 | x | 97.0 | -6.5 | x
CCOC(=O)c1cc2sc(C)cc2n1CC(=O)N1CCc2ccccc21 | 21.8* | -0.5 | 35.5 | 94.0 | -0.3 | 24.1*
COC[C@@H]1CCCN1c1cccc2c1S(=O)(=O)N(C1CC1)CC[C@@H](C)O2 | -1.2 | x | x | x | x | x
Cc1cc(C)c2nc(/N=C(\N)NC(=O)c3ccccc3)nc(C)c2c1 | 55.6* | -1.6 | 1.0 | 90.0 | -13.2 | 14.6
CCN(C[C@@H]1[C@@H](c2ccccc2)[C@H](CO)N1S(C)(=O)=O)C(=O)C1CCC1 | -5.0 | x | x | x | x | x
CCOC(=O)Cn1c(=NC(=O)c2nc3ccccc3s2)sc2cc(S(N)(=O)=O)ccc21 | 47.5* | -11.3 | -8.4 | 91.0 | -10.0 | 28.7*
CNc1nc(NCc2ccccc2)c2ccccc2n1 | 3.3 | 0.0 | 13.4 | 97.0 | 5.7 | x
N#Cc1cnc2cc(-c3ccccc3)nn2c1N | 26.9* | -2.4 | -1.6 | 101.0 | -2.1 | 31.6* | RORg DNA counter=>40
O=C(C(=O)N1CCC(CNS(=O)(=O)c2ccc(C(F)(F)F)cc2)CC1)c1cccs1 | 4.4 | 0.1 | x | x | x | x
O=C(NN1C(=O)/C(=C/c2ccc(O)cc2)SC1=S)c1cccc(O)c1 | 27.2* | -2.8 | i | 182.0 | -0.1 | 15.6
O=C(COc1ccc(Cl)cc1Cl)Nc1ccc(-c2ccc(N3CCOCC3)nn2)cc1 | -20.6 | -7.9 | 3.7 | 93.0 | 2.2 | x
SMILES | NR1D1 modulator | PG9 binder | VLA-4 inh | ABCB6 inh MLPCN | Granule exo inh | NR1D1 mod conf | others
COc1ccccc1CNC(=O)c1c(O)c2cc(OC)c(OC)cc2[nH]c1=O | 28.5* | 0.2 | -16.2 | 94.0 | -3.9 | 19.2*
COC(=O)C[C@@H]1CC[C@H]2[C@H](COc3ccc(NC(=O)C4CCC4)cc3C(=O)N2C)O1 | -4.4 | x | x | x | x | x
N#Cc1c(Cl)nc(-c2ccncc2)nc1-c1ccccc1 | 5.6 | 0.8 | 0.3 | 93.0 | 11.3 | x
CCCCCCCC(=O)CC[C@@H]1[C@@H](C/C=C\CCCC(=O)OC(C)C)[C@@H](O)C[C@H]1O | -5.0 | x | x | x | x | x
CCOC(=O)c1cc(-c2cc(OC)c(OC)c(OC)c2)nc2c1c(=O)[nH]c(=O)n2Cc1ccccc1 | 22.6* | -0.4 | 19.5 | 102.0 | -0.8 | 9.3
O=C(CSc1nc(Cc2ccccc2)nc2ccccc12)Nc1ccc2c(c1)OCCO2 | 33.5* | 7.8 | 8.0 | 102.0 | 23.9 | 27.0*
COc1cc2c(cc1OC)-c1cc3ccc4c(c3c[n+]1CC2)OCO4 | 26.8* | -10.8 | -145.2 | 290.0 | -6.8 | 44.5* | RORg DNA counter=>40
CCOc1cccc(-c2nnc3sc(-c4cccs4)nn23)c1 | 29.3* | 1.0 | -27.4 | 100.0 | -0.3 | 20.0*
O=S1(=O)c2ccc(Br)cc2OC2CCCC[C@@H]2N1Cc1ccccc1 (some centres not stated) | 4.1 | -0.4 | x | x | x | x
CCN(CC)c1ccc(/C=C(/C#N)c2nc3ccc(C)cc3[nH]2)c(OC(C)C)c1 | x | -2.5 | i | 745.0 | 2.1 | x
O=C1/C(=C/c2ccc(O)c([N+](=O)[O-])c2)SC(=S)N1Cc1ccccc1 | 29.9* | -2.7 | -16.1 | 103.0 | u | 10.8
COc1cccc(NC(=O)N2CC[C@@H]3[C@H]2c2cc(-c4cccc(C#N)c4)ccc2N(C)[C@@H]3CO)c1 | 2.9 | x | x | x | x | x
CCc1nnc(NC(=O)CSc2nc(-c3ccccc3)cc(-c3ccc(OC)cc3)c2C#N)s1 | 47.9* | -0.9 | 19.6 | 100.0 | -1.7 | 43.4*
CCCC[C@H]1C2CC(OC(=O)Nc3cccc(C#N)c3)C(C2)[C@H]2CCCCN21 (some centres not stated) | -5.3 | x | x | x | x | x
N#Cc1cc2c(nc1SCc1ccccc1)CCC2 | 44.7* | -0.4 | -1.6 | 102.0 | 0.6 | 24.8*
O=C(CSc1nc2ccccc2nc1N1CCCCC1)N1CCN(C(c2ccccc2)c2ccc(Cl)cc2)CC1 (configuration not stated) | 18.9* | x | x | x | x | 21.0*
O=c1cc(CN(Cc2ccccc2)Cc2ccccc2)c2ccccc2o1 | 22.1* | -0.7 | x | 89.0 | -2.8 | 9.0
Cc1[nH]cnc1/C=N\NC(=O)c1cccc(S(=O)(=O)N(C)C)c1 | -6.5 | x | x | x | x | x
NC(=O)c1c(NC(=O)c2ccccc2)sc2c1CCc1ccccc1-2 | 47.4* | -0.3 | -11.7 | 97.0 | -0.9 | 18.3*
CCNC(=O)N(C)[C@H]1C[C@H]2c3[nH]c4ccccc4c3CCN2C[C@H]1[C@H](C)O | -2.3 | -0.2 | x | 100.0 | -2.9 | x
Cc1c(C(=O)OCC(=O)Nc2ccc(S(N)(=O)=O)cc2)oc2c1ccc1ccccc12 | 16.1* | 4.7 | 3.9 | 90.0 | -8.3 | 17.9
CN1CCS/C1=C/C=C1/SC(=S)N(Cc2ccccc2)C1=O | 188.0* | -3.4 | -204.1 | 113.0 | 3.2 | 168.8* | RORg DNA counter=>40
